In the supplement of paper PMC10037445:
Whole data set: some 2,900 compounds, median “NF-kB SEAP reporter activity, fold change vs agonist alone” near 0.99, cut for the highest 2% near 2.6. What follows is part of a selection rich in the highest values, with near analogues and random picks from the rest.

Tests used:
RAW-Dual [1] = assay: NF-kB SEAP reporter activity, fold change vs agonist alone; cytotoxicity flag (confluency mask): not cytotoxic; higher = enhanced NF-kB activity
Summary of the method: (§1)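 RAW-Dual macrophages were seeded in DMEM at 50,000 cells/well in 384-well plates, given 50 nL of library stock by pin tool, and given a PRR agonist 1 h later. Plates were held at 37 °C, 5% CO2 for 20 hours, after which supernatant was read for IRF by QuantiLuc luminescence and for NF-κB by QuantiBlue absorbance at 620 nm. Reporter activity is expressed as fold change over wells that received agonist alone. A well was called cytotoxic when IncuCyte confluency fell below 70% of agonist controls in both mask sets.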

RAW-Dual [2] = assay: NF-kB SEAP reporter activity, fold change vs agonist alone; higher = enhanced NF-kB activity; conditions: library stock concentration (final ~1000-fold dilution): 10 mM, cytotoxicity flag (confluency mask): not cytotoxic
Summary of the method: as §1

[3] = agonist: ODN 1826 (TLR9) 0.5 ug/mL
[4] = agonist: Pam2CSK4 (TLR2/6) 0.1 ug/mL
[5] = agonist: Pam3CSK4 (TLR2/1) 0.1 ug/mL

Question: For `O=c1ccoc2cc(O)ccc12` (library stock concentration (final ~1000-fold dilution): 10 mM), which “NF-kB SEAP reporter activity” value (RAW-Dual [1]; agonist: LPS (TLR4) 0.1 ug/mL) is on record?
Answer: Its value is 1.85.

Question: What about the “NF-kB SEAP reporter activity” value (RAW-Dual [1]; [3]) of the same compound?
Answer: Its value is 1.15.

Question: What about the “NF-kB SEAP reporter activity” value (RAW-Dual [1]; [4]) of the same compound?
Answer: The value was 1.04.

Question: And the “NF-kB SEAP reporter activity” value (RAW-Dual [1]; [5])?
Answer: Its value is 0.865.

Question: `O=c1ccoc2cc(O)ccc12` was tested. Which “NF-kB SEAP reporter activity” value (RAW-Dual [2]; agonist: Imiquimod (TLR7) […]) did it give?
Answer: Its value is 1.18.

Question: And the “NF-kB SEAP reporter activity” value (RAW-Dual [2]; agonist: MPLA (TLR4) […])?
Answer: Its value is 1.15.

Question: Which “NF-kB SEAP reporter activity” value (RAW-Dual [2]; agonist: Imiquimod (TLR7) […]) does the source give for `Cc1cc(Nc2ncnc3ccc(-c4ccc(CNCCS(C)(=O)=O)o4)cc23)ccc1Oc1ccn2ncnc2c1` here?
Answer: Its value is 1.08.

Question: What about the “NF-kB SEAP reporter activity” value (RAW-Dual [2]; agonist: MPLA (TLR4) […]) of the same compound?
Answer: Its value is 1.53.

Question: Which results are given for `C=CC(=O)Nc1ccc2ncnc(Nc3ccc(OCc4cccc(F)c4)c(Cl)c3)c2c1.Cc1ccc(S(=O)(=O)O)cc1` (library stock concentration (final ~1000-fold dilution): 10 mM)?
Answer: NF-kB SEAP reporter activity (RAW-Dual [1]; agonist: LPS (TLR4) 0.1 ug/mL): 0.275; NF-kB SEAP reporter activity (RAW-Dual [1]; [3]): 0.575; NF-kB SEAP reporter activity (RAW-Dual [1]; [4]): 0.254; NF-kB SEAP reporter activity (RAW-Dual [1]; [5]): 0.377

Question: With `CS(=O)(=O)CCNCc1ccc(-c2ccc3ncnc(Nc4ccc(OCc5cccc(F)c5)c(Cl)c4)c3c2)o1.Cc1ccc(S(=O)(=O)O)cc1.Cc1ccc(S(=O)(=O)O)cc1` as the compound, how does the “NF-kB SEAP reporter activity” value (RAW-Dual [2]; agonist: Imiquimod (TLR7) […]) read?
Answer: The value was 1.68.

Question: What about the “NF-kB SEAP reporter activity” value (RAW-Dual [2]; agonist: MPLA (TLR4) […]) of the same compound?
Answer: The value was 1.56.

Question: Which “NF-kB SEAP reporter activity” value (RAW-Dual [1]; agonist: LPS (TLR4) 0.1 ug/mL) does the source give for `CC1COC(Nc2ccc3ncnc(Nc4ccc(OCc5nccs5)c(Cl)c4)c3c2)=N1` (stereo unspecified) (library stock concentration (final ~1000-fold dilution): 10 mM) here?
Answer: Its value is 0.991.

Question: And the “NF-kB SEAP reporter activity” value (RAW-Dual [1]; [3])?
Answer: The value was 0.507.

Question: And the “NF-kB SEAP reporter activity” value (RAW-Dual [1]; [4])?
Answer: Its value is 0.602.

Question: And the “NF-kB SEAP reporter activity” value (RAW-Dual [1]; [5])?
Answer: The value was 0.911.

Question: With `CS(=O)(=O)CCNCc1ccc(-c2ccc3ncnc(Nc4ccc(OCc5cccc(F)c5)c(Cl)c4)c3c2)o1.Cc1ccc(S(=O)(=O)O)cc1.Cc1ccc(S(=O)(=O)O)cc1.O` as the compound, how does the “NF-kB SEAP reporter activity” value (RAW-Dual [2]; agonist: MPLA (TLR4) […]) read?
Answer: Its value is 1.99.

Question: For `CS(=O)(=O)CCNCc1ccc(-c2ccc3ncnc(Nc4ccc(OCc5cccc(F)c5)c(Cl)c4)c3c2)o1.Cc1ccc(S(=O)(=O)O)cc1.Cc1ccc(S(=O)(=O)O)cc1.O` (library stock concentration (final ~1000-fold dilution): 10 mM), which “NF-kB SEAP reporter activity” value (RAW-Dual [1]; agonist: LPS (TLR4) 0.1 ug/mL) is on record?
Answer: Its value is 1.96.

Question: What about the “NF-kB SEAP reporter activity” value (RAW-Dual [1]; [3]) of the same compound?
Answer: The value was 0.24.

Question: What about the “NF-kB SEAP reporter activity” value (RAW-Dual [1]; [4]) of the same compound?
Answer: The value was 0.755.

Question: And the “NF-kB SEAP reporter activity” value (RAW-Dual [1]; [5])?
Answer: The value was 0.786.

Question: With `CC1COC(Nc2ccc3ncnc(Nc4ccc(OCc5nccs5)c(Cl)c4)c3c2)=N1` (stereo unspecified) as the compound, how does the “NF-kB SEAP reporter activity” value (RAW-Dual [2]; agonist: Imiquimod (TLR7) […]) read?
Answer: Its value is 1.28.

Question: What about the “NF-kB SEAP reporter activity” value (RAW-Dual [2]; agonist: MPLA (TLR4) […]) of the same compound?
Answer: The value was 1.03.

Question: Which results are given for `CS(=O)(=O)CCNCc1ccc(-c2ccc3ncnc(Nc4ccc(OCc5cccc(F)c5)c(Cl)c4)c3c2)o1` (library stock concentration (final ~1000-fold dilution): 10 mM)?
Answer: NF-kB SEAP reporter activity (RAW-Dual [1]; agonist: LPS (TLR4) 0.1 ug/mL): 2.56; NF-kB SEAP reporter activity (RAW-Dual [1]; [3]): 0.324; NF-kB SEAP reporter activity (RAW-Dual [1]; [4]): 0.657; NF-kB SEAP reporter activity (RAW-Dual [1]; [5]): 1.19

Question: `CS(=O)(=O)CCNCc1ccc(-c2ccc3ncnc(Nc4ccc(OCc5cccc(F)c5)c(Cl)c4)c3c2)o1.Cc1ccc(S(=O)(=O)O)cc1.Cc1ccc(S(=O)(=O)O)cc1` (library stock concentration (final ~1000-fold dilution): 10 mM) was tested. Which “NF-kB SEAP reporter activity” value (RAW-Dual [1]; agonist: LPS (TLR4) 0.1 ug/mL) did it give?
Answer: The value was 4.16.

Question: What about the “NF-kB SEAP reporter activity” value (RAW-Dual [1]; [3]) of the same compound?
Answer: The value was 0.272.

Question: What about the “NF-kB SEAP reporter activity” value (RAW-Dual [1]; [4]) of the same compound?
Answer: The value was 0.851.

Question: And the “NF-kB SEAP reporter activity” value (RAW-Dual [1]; [5])?
Answer: Its value is 1.14.

Question: For `C=CC(=O)Nc1ccc2ncnc(Nc3ccc(OCc4cccc(F)c4)c(Cl)c3)c2c1.Cc1ccc(S(=O)(=O)O)cc1`, which “NF-kB SEAP reporter activity” value (RAW-Dual [2]; agonist: Imiquimod (TLR7) […]) is on record?
Answer: The value was 0.818.

Question: And the “NF-kB SEAP reporter activity” value (RAW-Dual [2]; agonist: MPLA (TLR4) […])?
Answer: Its value is 0.445.

Question: For `CS(=O)(=O)CCNCc1ccc(-c2ccc3ncnc(Nc4ccc(OCc5cccc(F)c5)c(Cl)c4)c3c2)o1`, which “NF-kB SEAP reporter activity” value (RAW-Dual [2]; agonist: Imiquimod (TLR7) […]) is on record?
Answer: Its value is 2.12.

Question: What about the “NF-kB SEAP reporter activity” value (RAW-Dual [2]; agonist: MPLA (TLR4) […]) of the same compound?
Answer: The value was 2.

Question: What does the source list for `Cc1cc(Nc2ncnc3ccc(-c4ccc(CNCCS(C)(=O)=O)o4)cc23)ccc1Oc1ccn2ncnc2c1` (library stock concentration (final ~1000-fold dilution): 10 mM)?
Answer: NF-kB SEAP reporter activity (RAW-Dual [1]; agonist: LPS (TLR4) 0.1 ug/mL): 2.19; NF-kB SEAP reporter activity (RAW-Dual [1]; [3]): 0.229; NF-kB SEAP reporter activity (RAW-Dual [1]; [4]): 0.997; NF-kB SEAP reporter activity (RAW-Dual [1]; [5]): 0.811
